# Source: PMC7862700, “An all-to-all approach to the identification of sequence-specific readers for epigenetic DNA modifications on cytosine”
# Experiments:
# Experiment in all cases: DAPPL (digital affinity profiling via proximity ligation, sequencing); 10 mM Tris-HCl pH 7.5, 50 mM NaCl, 1 mM DTT, 4% glycerol, room temperature, 30 min; GST-TFs on glutathione beads, 16-mer random dsDNA library, 0.1% formaldehyde crosslink after washing; high values mean tight binding
# FLI1 = target: T1, FLI1 (Homo sapiens, UniProt Q01543 1-452); details: protein: recombinant; tags: N-terminal GST; dsDNA, one strand shown
# T1 sequence: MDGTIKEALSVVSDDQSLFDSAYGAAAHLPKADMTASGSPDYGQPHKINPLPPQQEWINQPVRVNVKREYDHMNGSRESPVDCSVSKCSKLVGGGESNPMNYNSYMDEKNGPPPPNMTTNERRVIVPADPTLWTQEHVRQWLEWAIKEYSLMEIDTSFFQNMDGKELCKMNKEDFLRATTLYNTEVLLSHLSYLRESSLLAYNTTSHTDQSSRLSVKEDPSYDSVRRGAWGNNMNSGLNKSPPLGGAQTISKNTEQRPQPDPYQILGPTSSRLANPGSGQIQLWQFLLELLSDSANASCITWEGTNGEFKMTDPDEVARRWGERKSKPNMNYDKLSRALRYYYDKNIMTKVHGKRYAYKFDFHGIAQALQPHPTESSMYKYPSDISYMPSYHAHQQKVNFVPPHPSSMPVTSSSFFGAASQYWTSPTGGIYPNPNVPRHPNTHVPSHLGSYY
# Summary of the method: (§1)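 Pools were built from human transcription factors expressed in yeast as GST fusions, captured on glutathione beads and DNA-barcoded, along with a tag-only sample. Incubation with 200 nmole of a 16-mer random double-stranded DNA library lasted 30 min at room temperature in Tris/NaCl/DTT/glycerol buffer, and was followed by washing, 0.1% formaldehyde crosslinking, proximity ligation, PCR amplification and Illumina NextSeq500 sequencing. Binding signal is the quotient of each hexamer's read frequency for a factor and its frequency for the tag-only sample.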
# ELK1 = target: T2, ELK1 (Homo sapiens, UniProt P19419 1-428); details: protein: recombinant; tags: N-terminal GST; dsDNA, one strand shown
# T2 sequence: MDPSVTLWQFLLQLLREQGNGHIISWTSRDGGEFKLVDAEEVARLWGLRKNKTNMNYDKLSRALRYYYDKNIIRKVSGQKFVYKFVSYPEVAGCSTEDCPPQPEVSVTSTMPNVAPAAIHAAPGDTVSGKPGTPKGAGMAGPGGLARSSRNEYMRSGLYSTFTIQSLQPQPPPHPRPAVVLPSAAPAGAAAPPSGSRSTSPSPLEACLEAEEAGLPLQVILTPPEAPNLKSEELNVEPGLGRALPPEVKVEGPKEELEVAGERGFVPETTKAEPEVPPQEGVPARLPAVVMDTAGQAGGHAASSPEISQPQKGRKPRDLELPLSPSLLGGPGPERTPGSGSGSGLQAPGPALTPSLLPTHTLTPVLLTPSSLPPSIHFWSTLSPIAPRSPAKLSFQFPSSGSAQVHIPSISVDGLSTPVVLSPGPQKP
# Summary of the method: as §1
# GABPA = target: T3, GABPA (Homo sapiens, UniProt Q06546 1-454); details: protein: recombinant; tags: N-terminal GST; dsDNA, one strand shown
# T3 sequence: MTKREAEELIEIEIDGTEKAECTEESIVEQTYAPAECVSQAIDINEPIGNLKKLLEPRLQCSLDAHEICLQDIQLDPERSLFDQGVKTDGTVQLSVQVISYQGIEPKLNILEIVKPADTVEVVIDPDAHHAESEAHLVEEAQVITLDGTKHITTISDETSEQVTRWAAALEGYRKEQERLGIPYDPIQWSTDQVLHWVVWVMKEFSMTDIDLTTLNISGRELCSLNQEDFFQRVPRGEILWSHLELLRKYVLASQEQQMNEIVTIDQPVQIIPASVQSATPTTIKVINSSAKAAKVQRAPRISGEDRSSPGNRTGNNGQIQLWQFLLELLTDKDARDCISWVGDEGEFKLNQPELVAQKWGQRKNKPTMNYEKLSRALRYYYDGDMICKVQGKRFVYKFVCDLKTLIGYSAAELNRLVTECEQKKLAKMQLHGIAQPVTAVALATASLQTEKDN
# Summary of the method: as §1
# ERG = target: T4, ERG (Homo sapiens, UniProt P11308 1-479); details: protein: recombinant; tags: N-terminal GST; dsDNA, one strand shown
# T4 sequence: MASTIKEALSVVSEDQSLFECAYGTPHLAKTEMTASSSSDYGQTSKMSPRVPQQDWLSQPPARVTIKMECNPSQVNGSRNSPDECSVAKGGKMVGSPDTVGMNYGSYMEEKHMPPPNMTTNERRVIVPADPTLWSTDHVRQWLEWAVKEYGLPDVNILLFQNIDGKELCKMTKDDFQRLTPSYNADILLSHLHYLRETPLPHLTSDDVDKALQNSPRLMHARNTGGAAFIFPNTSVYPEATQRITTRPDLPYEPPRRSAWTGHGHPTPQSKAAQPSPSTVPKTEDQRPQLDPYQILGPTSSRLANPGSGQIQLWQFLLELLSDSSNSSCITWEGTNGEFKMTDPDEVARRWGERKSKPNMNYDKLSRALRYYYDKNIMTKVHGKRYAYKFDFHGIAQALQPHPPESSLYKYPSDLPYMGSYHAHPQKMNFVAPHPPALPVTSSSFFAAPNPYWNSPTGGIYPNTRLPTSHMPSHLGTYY
# Summary of the method: as §1
# ELF1 = ELF1 (Homo sapiens, UniProt P32519 1-619); details: protein: recombinant; tags: N-terminal GST; dsDNA, one strand shown
# Summary of the method: as §1
# EHF = target: T5, EHF (Homo sapiens, UniProt Q9NZC4 1-300); details: protein: recombinant; tags: N-terminal GST; dsDNA, one strand shown
# T5 sequence: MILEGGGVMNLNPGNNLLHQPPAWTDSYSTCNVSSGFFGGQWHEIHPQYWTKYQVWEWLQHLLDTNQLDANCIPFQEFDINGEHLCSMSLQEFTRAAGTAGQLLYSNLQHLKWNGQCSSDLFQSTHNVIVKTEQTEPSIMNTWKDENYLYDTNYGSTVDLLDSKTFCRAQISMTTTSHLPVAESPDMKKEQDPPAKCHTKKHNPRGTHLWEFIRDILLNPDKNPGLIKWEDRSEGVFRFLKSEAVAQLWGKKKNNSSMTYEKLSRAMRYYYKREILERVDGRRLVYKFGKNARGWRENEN
# Summary of the method: as §1
# SPI1 = SPI1 (Homo sapiens, UniProt P17947 1-270); details: protein: recombinant; tags: N-terminal GST; dsDNA, one strand shown
# Summary of the method: as §1
# SPIB = SPIB (Homo sapiens, UniProt Q01892 1-262); details: protein: recombinant; tags: N-terminal GST; dsDNA, one strand shown
# Summary of the method: as §1
# ELK3 = target: T6, ELK3 (Homo sapiens, UniProt P41970 1-407); details: protein: recombinant; tags: N-terminal GST; dsDNA, one strand shown
# T6 sequence: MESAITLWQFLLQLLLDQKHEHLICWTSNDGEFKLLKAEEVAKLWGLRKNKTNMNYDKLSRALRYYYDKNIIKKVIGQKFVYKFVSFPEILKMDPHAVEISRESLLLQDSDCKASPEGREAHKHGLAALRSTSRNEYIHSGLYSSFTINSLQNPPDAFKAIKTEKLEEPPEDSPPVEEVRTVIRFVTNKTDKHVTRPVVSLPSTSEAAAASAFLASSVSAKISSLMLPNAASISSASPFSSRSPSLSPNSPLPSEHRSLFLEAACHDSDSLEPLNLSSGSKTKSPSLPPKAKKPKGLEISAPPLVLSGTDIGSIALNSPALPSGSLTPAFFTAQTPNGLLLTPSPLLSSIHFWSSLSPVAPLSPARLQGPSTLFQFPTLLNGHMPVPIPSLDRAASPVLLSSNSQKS
# Summary of the method: as §1
# FEV = target: T7, FEV (Homo sapiens, UniProt Q99581 1-238); details: protein: recombinant; tags: N-terminal GST; dsDNA, one strand shown
# T7 sequence: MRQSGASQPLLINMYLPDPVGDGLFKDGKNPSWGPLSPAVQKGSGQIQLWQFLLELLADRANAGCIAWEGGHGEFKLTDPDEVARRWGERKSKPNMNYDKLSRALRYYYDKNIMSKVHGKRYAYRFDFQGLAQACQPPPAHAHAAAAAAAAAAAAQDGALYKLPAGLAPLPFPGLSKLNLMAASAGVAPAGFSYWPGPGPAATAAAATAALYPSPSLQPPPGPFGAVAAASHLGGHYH
# Summary of the method: as §1
# ETV5 = ETV5 (Homo sapiens, UniProt P41161 1-510); details: protein: recombinant; tags: N-terminal GST; dsDNA, one strand shown
# Summary of the method: as §1
# HSF1 = HSF1 (Homo sapiens, UniProt Q00613 1-529); details: protein: recombinant; tags: N-terminal GST; chain copies: 3; dsDNA, one strand shown
# Summary of the method: as §1
# SPIC = target: T8, SPIC (Homo sapiens, UniProt Q8N5J4 1-248); details: protein: recombinant; tags: N-terminal GST; dsDNA, one strand shown
# T8 sequence: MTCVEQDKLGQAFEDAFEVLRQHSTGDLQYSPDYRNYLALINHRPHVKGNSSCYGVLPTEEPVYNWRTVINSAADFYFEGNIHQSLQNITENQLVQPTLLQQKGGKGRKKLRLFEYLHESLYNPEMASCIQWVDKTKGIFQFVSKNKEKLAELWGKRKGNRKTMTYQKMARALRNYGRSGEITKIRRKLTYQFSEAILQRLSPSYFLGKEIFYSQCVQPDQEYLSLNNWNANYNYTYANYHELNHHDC
# Summary of the method: as §1
# ELF4 = ELF4 (Homo sapiens, UniProt Q99607 1-663); details: protein: recombinant; tags: N-terminal GST; dsDNA, one strand shown
# Summary of the method: as §1
# ELK4 = target: T9, ELK4 (Homo sapiens, UniProt P28324-2 1-405); details: protein: recombinant; tags: N-terminal GST; dsDNA, one strand shown
# T9 sequence: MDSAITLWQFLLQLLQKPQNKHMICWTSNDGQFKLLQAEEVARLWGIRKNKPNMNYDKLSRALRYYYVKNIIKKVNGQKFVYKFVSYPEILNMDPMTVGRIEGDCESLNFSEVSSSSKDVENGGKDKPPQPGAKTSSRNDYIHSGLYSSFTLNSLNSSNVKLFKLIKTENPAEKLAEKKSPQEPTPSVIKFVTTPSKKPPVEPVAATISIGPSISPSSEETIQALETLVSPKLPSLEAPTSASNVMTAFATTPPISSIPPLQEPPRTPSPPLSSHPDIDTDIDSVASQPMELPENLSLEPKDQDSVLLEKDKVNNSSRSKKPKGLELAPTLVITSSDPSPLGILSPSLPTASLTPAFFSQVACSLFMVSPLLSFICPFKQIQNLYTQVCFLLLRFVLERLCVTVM
# Summary of the method: as §1
# ETV2 = target: T10, ETV2 (Homo sapiens, UniProt O00321 1-342); details: protein: recombinant; tags: N-terminal GST; dsDNA, one strand shown
# T10 sequence: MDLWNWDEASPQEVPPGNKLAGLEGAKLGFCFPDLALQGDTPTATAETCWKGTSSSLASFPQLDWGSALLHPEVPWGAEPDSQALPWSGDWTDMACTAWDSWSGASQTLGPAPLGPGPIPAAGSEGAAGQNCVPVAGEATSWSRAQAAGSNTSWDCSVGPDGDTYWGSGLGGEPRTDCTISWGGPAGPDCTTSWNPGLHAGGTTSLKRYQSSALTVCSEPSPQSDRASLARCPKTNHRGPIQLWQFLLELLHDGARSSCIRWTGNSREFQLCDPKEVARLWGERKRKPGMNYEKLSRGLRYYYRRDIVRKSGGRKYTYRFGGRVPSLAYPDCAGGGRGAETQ
# Summary of the method: as §1
# ELF3 = target: T11, ELF3 (Homo sapiens, UniProt P78545 1-371); details: protein: recombinant; tags: N-terminal GST; dsDNA, one strand shown
# T11 sequence: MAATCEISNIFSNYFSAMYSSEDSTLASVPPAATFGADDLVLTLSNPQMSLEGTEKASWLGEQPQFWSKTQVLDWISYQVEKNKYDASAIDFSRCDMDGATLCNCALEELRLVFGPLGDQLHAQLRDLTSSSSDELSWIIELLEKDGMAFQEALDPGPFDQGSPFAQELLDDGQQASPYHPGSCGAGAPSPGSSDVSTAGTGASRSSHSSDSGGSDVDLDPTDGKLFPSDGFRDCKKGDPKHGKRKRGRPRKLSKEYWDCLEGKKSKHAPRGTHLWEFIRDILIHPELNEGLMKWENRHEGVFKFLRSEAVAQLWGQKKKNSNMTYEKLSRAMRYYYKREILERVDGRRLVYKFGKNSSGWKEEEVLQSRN
# Summary of the method: as §1
# CRX = CRX (Homo sapiens, UniProt O43186 1-299); details: protein: recombinant; tags: N-terminal GST; dsDNA, one strand shown
# Summary of the method: as §1
# ETV1 = ETV1 (Homo sapiens, UniProt P50549 1-477); details: protein: recombinant; tags: N-terminal GST; dsDNA, one strand shown
# Summary of the method: as §1
# Chain of ELF1 (P32519 whole entry): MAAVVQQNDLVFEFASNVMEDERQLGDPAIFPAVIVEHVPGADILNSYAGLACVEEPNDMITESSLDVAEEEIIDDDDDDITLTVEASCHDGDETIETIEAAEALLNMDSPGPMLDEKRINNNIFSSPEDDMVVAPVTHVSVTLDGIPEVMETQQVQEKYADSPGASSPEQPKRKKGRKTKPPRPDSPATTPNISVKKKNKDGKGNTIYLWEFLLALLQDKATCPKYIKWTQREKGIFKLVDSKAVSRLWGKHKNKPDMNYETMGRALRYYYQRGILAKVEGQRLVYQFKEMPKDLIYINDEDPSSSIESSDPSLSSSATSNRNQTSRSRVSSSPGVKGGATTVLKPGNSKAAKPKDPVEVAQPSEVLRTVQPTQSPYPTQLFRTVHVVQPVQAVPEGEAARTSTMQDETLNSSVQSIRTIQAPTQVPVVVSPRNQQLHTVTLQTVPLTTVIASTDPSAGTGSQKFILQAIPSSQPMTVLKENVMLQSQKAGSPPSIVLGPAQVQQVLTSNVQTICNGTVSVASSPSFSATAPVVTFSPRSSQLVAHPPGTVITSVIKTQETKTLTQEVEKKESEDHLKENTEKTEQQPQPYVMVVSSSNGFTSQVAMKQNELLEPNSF
# Chain of SPIB (Q01892 whole entry): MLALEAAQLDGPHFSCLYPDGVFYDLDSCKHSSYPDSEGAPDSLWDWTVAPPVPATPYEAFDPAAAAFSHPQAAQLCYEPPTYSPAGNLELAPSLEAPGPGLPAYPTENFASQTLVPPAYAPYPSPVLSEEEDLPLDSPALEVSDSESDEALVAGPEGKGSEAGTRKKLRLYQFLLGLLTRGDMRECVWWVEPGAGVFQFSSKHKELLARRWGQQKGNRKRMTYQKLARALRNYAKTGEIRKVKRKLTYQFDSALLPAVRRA
# Chain of ETV5 (P41161 whole entry): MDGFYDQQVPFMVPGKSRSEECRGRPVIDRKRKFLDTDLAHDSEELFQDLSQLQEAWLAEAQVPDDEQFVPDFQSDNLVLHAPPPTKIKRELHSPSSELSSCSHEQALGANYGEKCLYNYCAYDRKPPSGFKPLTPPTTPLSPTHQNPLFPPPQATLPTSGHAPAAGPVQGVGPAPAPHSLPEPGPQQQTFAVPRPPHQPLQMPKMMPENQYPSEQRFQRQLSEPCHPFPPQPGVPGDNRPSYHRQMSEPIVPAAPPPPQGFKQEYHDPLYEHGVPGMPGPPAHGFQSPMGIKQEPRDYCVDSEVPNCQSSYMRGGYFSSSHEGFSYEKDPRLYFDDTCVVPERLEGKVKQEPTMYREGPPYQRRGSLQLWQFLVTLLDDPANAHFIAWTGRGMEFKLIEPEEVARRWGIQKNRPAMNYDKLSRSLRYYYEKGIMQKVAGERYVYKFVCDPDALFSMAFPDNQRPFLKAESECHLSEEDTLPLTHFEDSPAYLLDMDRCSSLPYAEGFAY
# Chain of HSF1 (Q00613 whole entry): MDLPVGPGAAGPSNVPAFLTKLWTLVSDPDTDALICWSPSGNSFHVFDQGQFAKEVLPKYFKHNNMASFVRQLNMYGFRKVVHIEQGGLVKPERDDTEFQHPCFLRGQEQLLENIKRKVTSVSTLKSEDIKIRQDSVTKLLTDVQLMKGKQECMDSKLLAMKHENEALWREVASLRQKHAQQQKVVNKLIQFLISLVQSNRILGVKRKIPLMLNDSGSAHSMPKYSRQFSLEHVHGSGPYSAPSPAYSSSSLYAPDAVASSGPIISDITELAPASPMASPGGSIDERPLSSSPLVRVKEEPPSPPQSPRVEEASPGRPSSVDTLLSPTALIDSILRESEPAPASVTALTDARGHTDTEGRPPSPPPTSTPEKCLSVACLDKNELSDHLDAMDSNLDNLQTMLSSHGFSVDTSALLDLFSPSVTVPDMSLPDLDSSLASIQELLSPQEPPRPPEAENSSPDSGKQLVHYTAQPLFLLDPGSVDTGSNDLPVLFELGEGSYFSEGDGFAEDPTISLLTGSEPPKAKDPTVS
# Chain of CRX (O43186 whole entry): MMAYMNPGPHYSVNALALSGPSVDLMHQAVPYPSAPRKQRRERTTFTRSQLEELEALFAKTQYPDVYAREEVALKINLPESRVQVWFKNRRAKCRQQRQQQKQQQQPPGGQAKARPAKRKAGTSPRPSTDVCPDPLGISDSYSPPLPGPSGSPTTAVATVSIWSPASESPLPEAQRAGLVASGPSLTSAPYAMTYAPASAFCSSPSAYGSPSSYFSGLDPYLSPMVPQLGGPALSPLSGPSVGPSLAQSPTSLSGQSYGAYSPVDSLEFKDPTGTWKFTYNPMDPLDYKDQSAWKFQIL
# Chain of ELF4 (Q99607 whole entry): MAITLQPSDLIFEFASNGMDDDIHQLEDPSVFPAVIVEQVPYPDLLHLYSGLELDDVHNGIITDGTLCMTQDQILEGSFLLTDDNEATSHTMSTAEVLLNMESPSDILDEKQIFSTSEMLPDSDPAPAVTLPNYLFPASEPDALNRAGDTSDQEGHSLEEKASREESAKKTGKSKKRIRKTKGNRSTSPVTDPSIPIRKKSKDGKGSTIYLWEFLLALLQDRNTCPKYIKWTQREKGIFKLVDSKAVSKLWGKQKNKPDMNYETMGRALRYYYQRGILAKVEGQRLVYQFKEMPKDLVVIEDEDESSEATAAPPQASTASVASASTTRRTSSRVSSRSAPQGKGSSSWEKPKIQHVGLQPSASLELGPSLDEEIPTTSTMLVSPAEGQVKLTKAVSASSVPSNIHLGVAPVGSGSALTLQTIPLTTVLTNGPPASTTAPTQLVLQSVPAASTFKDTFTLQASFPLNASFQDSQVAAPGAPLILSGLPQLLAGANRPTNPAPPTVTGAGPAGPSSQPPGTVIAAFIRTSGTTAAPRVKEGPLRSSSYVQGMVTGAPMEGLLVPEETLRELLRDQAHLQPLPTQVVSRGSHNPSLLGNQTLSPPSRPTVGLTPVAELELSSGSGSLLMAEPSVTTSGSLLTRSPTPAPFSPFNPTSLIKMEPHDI
# Chain of ETV1 (P50549 whole entry): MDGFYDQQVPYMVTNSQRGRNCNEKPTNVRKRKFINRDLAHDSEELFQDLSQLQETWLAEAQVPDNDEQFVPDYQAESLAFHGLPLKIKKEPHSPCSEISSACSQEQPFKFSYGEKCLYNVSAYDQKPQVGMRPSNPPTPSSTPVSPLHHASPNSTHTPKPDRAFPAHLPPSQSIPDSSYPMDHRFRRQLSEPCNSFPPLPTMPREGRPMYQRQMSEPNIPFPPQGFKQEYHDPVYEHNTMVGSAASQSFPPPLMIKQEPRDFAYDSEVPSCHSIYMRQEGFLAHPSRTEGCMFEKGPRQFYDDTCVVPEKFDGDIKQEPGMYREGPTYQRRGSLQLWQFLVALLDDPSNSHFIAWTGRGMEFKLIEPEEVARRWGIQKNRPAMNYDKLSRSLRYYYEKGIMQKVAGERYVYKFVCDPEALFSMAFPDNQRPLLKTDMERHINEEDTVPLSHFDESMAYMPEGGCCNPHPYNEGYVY
sequence,measurement,setting,value
CTCTCG,binding signal,FLI1,"1.42 fold enrichment (6-mer frequency, TF over GST control)"
same,binding signal,ELK1,"1.34 fold enrichment (6-mer frequency, TF over GST control)"
same,binding signal,GABPA,"1.37 fold enrichment (6-mer frequency, TF over GST control)"
same,binding signal,ERG,"1.44 fold enrichment (6-mer frequency, TF over GST control)"
same,binding signal,ELF1,"1.49 fold enrichment (6-mer frequency, TF over GST control)"
same,binding signal,EHF,"1.31 fold enrichment (6-mer frequency, TF over GST control)"
same,binding signal,SPI1,"1.45 fold enrichment (6-mer frequency, TF over GST control)"
same,binding signal,SPIB,"1.37 fold enrichment (6-mer frequency, TF over GST control)"
same,binding signal,ELK3,"1.47 fold enrichment (6-mer frequency, TF over GST control)"
same,binding signal,FEV,"1.3 fold enrichment (6-mer frequency, TF over GST control)"
same,binding signal,ETV5,"1.32 fold enrichment (6-mer frequency, TF over GST control)"
same,binding signal,HSF1,"1.99 fold enrichment (6-mer frequency, TF over GST control)"
same,binding signal,SPIC,"1.3 fold enrichment (6-mer frequency, TF over GST control)"
same,binding signal,ELF4,"1.45 fold enrichment (6-mer frequency, TF over GST control)"
same,binding signal,ELK4,"1.41 fold enrichment (6-mer frequency, TF over GST control)"
same,binding signal,ETV2,"1.73 fold enrichment (6-mer frequency, TF over GST control)"
same,binding signal,ELF3,"1.65 fold enrichment (6-mer frequency, TF over GST control)"
same,binding signal,CRX,"1.32 fold enrichment (6-mer frequency, TF over GST control)"
same,binding signal,ETV1,"1.47 fold enrichment (6-mer frequency, TF over GST control)"
